Test results as given in paper PMC7819943, “Rice protein-binding microarrays: a tool to detect cis-acting elements near promoter regions in rice”.
Whole data set: some 39,000 sequences, median “fluorescence intensity (a.u.)” near 4,300, cut for the highest 2% near 39,000. Shown is part of a subset that was picked to be rich in the highest values.

What follows are sequences tested against T1, OsSMF1 (Oryza sativa, UniProt Q6ZLB0 1-436) (assay: protein-binding microarray (RPBM); PBS, 2% BSA, 51.3 ng/ul salmon testes DNA, 50 uM zinc acetate, 200 nM TF, 25 C, 1 h; high values mean tight binding). Conditions: protein: recombinant; tags: N-terminal polyhistidine and DsRed monomer fusion (pET32a); chain copies: 2; label: CyDye5-dUTP incorporated in the synthesized complementary strand; 3' TTTTT single-stranded linker to array surface; dsDNA, one strand shown.
T1 sequence: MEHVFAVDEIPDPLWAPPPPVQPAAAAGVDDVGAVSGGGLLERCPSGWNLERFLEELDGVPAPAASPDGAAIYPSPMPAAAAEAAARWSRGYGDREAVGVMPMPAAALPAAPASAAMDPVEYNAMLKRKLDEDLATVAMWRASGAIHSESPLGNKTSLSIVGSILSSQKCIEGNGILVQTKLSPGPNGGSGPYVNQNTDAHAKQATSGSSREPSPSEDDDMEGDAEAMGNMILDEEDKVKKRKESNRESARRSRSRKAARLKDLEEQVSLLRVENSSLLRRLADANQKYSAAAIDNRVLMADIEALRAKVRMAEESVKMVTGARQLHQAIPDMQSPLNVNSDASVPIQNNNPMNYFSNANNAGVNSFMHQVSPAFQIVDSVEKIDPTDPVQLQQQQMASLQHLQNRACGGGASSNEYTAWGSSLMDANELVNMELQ
Outline: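 The binding signal is fluorescence intensity per array feature (arbitrary units). Readings came from an Axon 4000B scanner after a washed, 2% BSA-blocked, double-stranded custom Agilent array had been incubated for 1 h at 25 °C with 200 nM protein and 50 µM zinc acetate. The protein was a Ni–NTA-purified transcription factor fused N-terminally to polyhistidine and DsRed, expressed in E. coli BL21-CodonPlus.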

Q: With “ACTGGCCGTGACGCATTTCAACCTCTTGATCTGAACTGCCCGGAGTCACCTAGTGCAG” as the sequence, how does the binding signal read?
A: The binding signal was 3620 fluorescence intensity (a.u.).

Q: With “TCATCTCATCTCTCCACGTCACCCGACTCCGACTCCGTGGCGGAGTCACCTAGTGCAG” as the sequence, how does the binding signal read?
A: Its binding signal is 16900 fluorescence intensity (a.u.).

Q: How did the binding signal turn out when “GCCGACACGTCGCGACGCCGCTTGCCACGCGCCACGCGCGCGGAGTCACCTAGTGCAG” was run?
A: The binding signal was 6450 fluorescence intensity (a.u.).

Q: For “TTTGATGGTGGTTTTGGCTGACGTGGCACCTACATGGCATCGGAGTCACCTAGTGCAG”, which binding signal is on record?
A: Its binding signal is 42900 fluorescence intensity (a.u.).

Q: How did the binding signal turn out when “TCACGCTCTCAACGCTGCTGTGTCACGTCACGTCACGCGCCGGAGTCACCTAGTGCAG” was run?
A: The binding signal was 16400 fluorescence intensity (a.u.).

Q: “TGGCGCGACTGCTCGGGTCACCATAAATACGGGTAGGTGGCGGAGTCACCTAGTGCAG” was tested. Which binding signal did it give?
A: Its binding signal is 3940 fluorescence intensity (a.u.).

Q: “CCTCCTCAACGCCGCCACCTCATCCGTCCATACAGCGCCGCGGAGTCACCTAGTGCAG” was tested. Which binding signal did it give?
A: The binding signal was 7110 fluorescence intensity (a.u.).

Q: Which binding signal does the source give for “GAGGGGTTACGCGTTAGGCGCTGCCACGTGTATCGATCGGCGGAGTCACCTAGTGCAG” here?
A: Its binding signal is 21900 fluorescence intensity (a.u.).

Q: Which binding signal does the source give for “AAAGCCGCACACGTGTTTCCCGCGACCGCGCCACGTCACCCGGAGTCACCTAGTGCAG” here?
A: The binding signal was 46700 fluorescence intensity (a.u.).

Q: For “TTTGCCTACTCATCACCACATGTATAAAGTGTAAACTTTACGGAGTCACCTAGTGCAG”, which binding signal is on record?
A: Its binding signal is 5240 fluorescence intensity (a.u.).

Q: “AATCTGCACCGGTTTTGATAGTTAAGGGACTAATTGTATCCGGAGTCACCTAGTGCAG” was tested. Which binding signal did it give?
A: Its binding signal is 41700 fluorescence intensity (a.u.).

Q: How did the binding signal turn out when “AAACCATTCGCCCGATTTGATCCACATCACCACTTTGGTTCGGAGTCACCTAGTGCAG” was run?
A: Its binding signal is 10400 fluorescence intensity (a.u.).

Q: Which binding signal does the source give for “GTCAGCGCCAACTTACTTGGCGCTGAGGTTGTGCACCTCACGGAGTCACCTAGTGCAG” here?
A: The binding signal was 3160 fluorescence intensity (a.u.).

Q: With “CCAACCATGCTTCGCAGTTGTCACAGAACGTCAACAGTGCCGGAGTCACCTAGTGCAG” as the sequence, how does the binding signal read?
A: Its binding signal is 3460 fluorescence intensity (a.u.).

Q: “GAGCCGAGACTGAGAGAGAGATCGGCGCCGGCTGTGAACGCGGAGTCACCTAGTGCAG” was tested. Which binding signal did it give?
A: Its binding signal is 48100 fluorescence intensity (a.u.).

Q: “ATTAGTTTTATTAAATCTTACATTGAATATATTTTGATAACGGAGTCACCTAGTGCAG” was tested. Which binding signal did it give?
A: Its binding signal is 3390 fluorescence intensity (a.u.).

Q: For “CTATATATGTGACGCTGACGTTCCTCATCTCCCAAGCTGCCGGAGTCACCTAGTGCAG”, which binding signal is on record?
A: The binding signal was 7040 fluorescence intensity (a.u.).

Q: Which binding signal does the source give for “GCAACGGAAGAGATGAGGAGATGACTCGGATGAGCGGAAGCGGAGTCACCTAGTGCAG” here?
A: Its binding signal is 3180 fluorescence intensity (a.u.).

Q: “GCGCTTGCGCCTGACCGCCGCGTGACGACATGTTGTCACCCGGAGTCACCTAGTGCAG” was tested. Which binding signal did it give?
A: Its binding signal is 6800 fluorescence intensity (a.u.).

Q: For “CGAGAGGTACCGCGCGCTGCCGGCGGAGAAGCGGGCGAGGCGGAGTCACCTAGTGCAG”, which binding signal is on record?
A: Its binding signal is 41500 fluorescence intensity (a.u.).

Q: “CCAGGTCAACATTGCCACGTGTGCGGCCACGTCAGCGAAACGGAGTCACCTAGTGCAG” was tested. Which binding signal did it give?
A: Its binding signal is 33400 fluorescence intensity (a.u.).

Q: How did the binding signal turn out when “CCAGTACATTTTGTACTACTACTTCGAACGGGCATGGTCGCGGAGTCACCTAGTGCAG” was run?
A: The binding signal was 29700 fluorescence intensity (a.u.).

Q: How did the binding signal turn out when “ACTCGCCTGGAAACCGTGAGATGAATTTATTAAGCCTAATCGGAGTCACCTAGTGCAG” was run?
A: Its binding signal is 3930 fluorescence intensity (a.u.).

Q: For “TGAGCCACGCACTGAACACGACCGTTCGATCCCCTCAAGGCGGAGTCACCTAGTGCAG”, which binding signal is on record?
A: Its binding signal is 3810 fluorescence intensity (a.u.).

Q: How did the binding signal turn out when “GTGGGCCATCTGACAGTGCATACAGGAACTTTCCCCTTCTCGGAGTCACCTAGTGCAG” was run?
A: Its binding signal is 4930 fluorescence intensity (a.u.).

Q: Which binding signal does the source give for “ACACTATGATTATAATATATTTACATGTGTGAATTGTTTACGGAGTCACCTAGTGCAG” here?
A: The binding signal was 3640 fluorescence intensity (a.u.).

Q: Which binding signal does the source give for “TGTCAAATCATGACGCAATTAGGCTCAGAAGATTCGTCTCCGGAGTCACCTAGTGCAG” here?
A: Its binding signal is 4030 fluorescence intensity (a.u.).

Q: For “ACGGCGGGAACAATTGTGGGCGGTGGCCTTGGCCGAATCGCGGAGTCACCTAGTGCAG”, which binding signal is on record?
A: The binding signal was 55000 fluorescence intensity (a.u.).

Q: Which binding signal does the source give for “CACAGTCGACGACACCCTCCATCTCCGTCCCTCCCACTCCCGGAGTCACCTAGTGCAG” here?
A: The binding signal was 7160 fluorescence intensity (a.u.).

Q: “CAGCAGCAGCAGCAGCCGCCGCCTCCGTCCGTCCGTCCGTCGGAGTCACCTAGTGCAG” was tested. Which binding signal did it give?
A: Its binding signal is 3230 fluorescence intensity (a.u.).

Q: For “ACGTCTCCTCCTCCTCCACGTCAAACCACAATCCAACCAACGGAGTCACCTAGTGCAG”, which binding signal is on record?
A: The binding signal was 5400 fluorescence intensity (a.u.).

Q: With “TTAAAACGCATCAAGATTATAAGAGCCAAGAGAAATTGCACGGAGTCACCTAGTGCAG” as the sequence, how does the binding signal read?
A: The binding signal was 3520 fluorescence intensity (a.u.).

Q: How did the binding signal turn out when “AAAGAATGACGATATGATGTGAGAAGTTTGTGAAGACTTGCGGAGTCACCTAGTGCAG” was run?
A: Its binding signal is 41100 fluorescence intensity (a.u.).

Q: How did the binding signal turn out when “GAGAATTCTCCACGAAAAGAGGAGAACGAACCACATCAAACGGAGTCACCTAGTGCAG” was run?
A: Its binding signal is 3380 fluorescence intensity (a.u.).

Q: Which binding signal does the source give for “AGTAGTATTGGCTTGGGGTGTTGCCACGTCATCACCTGGTCGGAGTCACCTAGTGCAG” here?
A: The binding signal was 55000 fluorescence intensity (a.u.).

Q: “AGAGGAGCATCTTCTCGCCTGAGATTCCGTCGACGCCATTCGGAGTCACCTAGTGCAG” was tested. Which binding signal did it give?
A: Its binding signal is 3540 fluorescence intensity (a.u.).

Q: “TTGTATAACTATGTGTATATGTGTATGGTTATTAAGCAAACGGAGTCACCTAGTGCAG” was tested. Which binding signal did it give?
A: Its binding signal is 10500 fluorescence intensity (a.u.).

Q: For “AATGTGACCACGTCATCCCCTTCTTTCCCTTTCCCCTCTTCGGAGTCACCTAGTGCAG”, which binding signal is on record?
A: Its binding signal is 33300 fluorescence intensity (a.u.).

Q: “AGGTGCAGATGCTACTACTGATCTGGAACAGTGATCTCCACGGAGTCACCTAGTGCAG” was tested. Which binding signal did it give?
A: The binding signal was 3180 fluorescence intensity (a.u.).

Q: “CCCATTGCTGTCTCTACCATGTGTCATCTTCCAATAAGCACGGAGTCACCTAGTGCAG” was tested. Which binding signal did it give?
A: Its binding signal is 4950 fluorescence intensity (a.u.).

Q: Which binding signal does the source give for “GGCTGCGGCGCTGTCCCTCCGTCTGCGTGATCCGACAACCCGGAGTCACCTAGTGCAG” here?
A: Its binding signal is 3800 fluorescence intensity (a.u.).

Q: “AACCAACCAACCACGTCGATCGCTCGCAGTCGCCGCCGCGCGGAGTCACCTAGTGCAG” was tested. Which binding signal did it give?
A: Its binding signal is 3840 fluorescence intensity (a.u.).

Q: Which binding signal does the source give for “GCAGGCTGAATAAAACTGTATTGTCATCGATGATATTGGTCGGAGTCACCTAGTGCAG” here?
A: The binding signal was 5020 fluorescence intensity (a.u.).

Q: How did the binding signal turn out when “AAAACAAATATAGAGGAGACAGCTCATTTTATTTCCTTGACGGAGTCACCTAGTGCAG” was run?
A: Its binding signal is 3340 fluorescence intensity (a.u.).

Q: How did the binding signal turn out when “ATAAGGGCCAGCATGTACGTGACAGTGCCATTCGGGCCCACGGAGTCACCTAGTGCAG” was run?
A: Its binding signal is 4850 fluorescence intensity (a.u.).

Q: For “AAGTCAGGGTGTCCACGTCATCACCCTCCCTCTTTCTCCTCGGAGTCACCTAGTGCAG”, which binding signal is on record?
A: Its binding signal is 55700 fluorescence intensity (a.u.).

Q: With “CTACATATCAGGTGTCCACGTCACCCTCTCTCTTTCCCCTCGGAGTCACCTAGTGCAG” as the sequence, how does the binding signal read?
A: The binding signal was 37200 fluorescence intensity (a.u.).

Q: For “CATGTCAGACAGTCCACGTCATCACCTTTCTCTCCCCTCTCGGAGTCACCTAGTGCAG”, which binding signal is on record?
A: Its binding signal is 38200 fluorescence intensity (a.u.).

Q: For “TTAACTCGGTCTTCATCCTGTGTGACGCCTACGATACAACCGGAGTCACCTAGTGCAG”, which binding signal is on record?
A: The binding signal was 4380 fluorescence intensity (a.u.).

Q: “TCAACCGTATCTGACGCCTGCATTTCCTCTACCAGCCAAGCGGAGTCACCTAGTGCAG” was tested. Which binding signal did it give?
A: Its binding signal is 4010 fluorescence intensity (a.u.).

Q: Which binding signal does the source give for “TACTTTATATAGATGTTCAAACATTCGATATGACATGCTGCGGAGTCACCTAGTGCAG” here?
A: The binding signal was 45300 fluorescence intensity (a.u.).

Q: How did the binding signal turn out when “AAATAATTTATGAATAAAACTTTTATCTACGTGTTCTTAACGGAGTCACCTAGTGCAG” was run?
A: The binding signal was 4110 fluorescence intensity (a.u.).

Q: How did the binding signal turn out when “CCATTCATGCCCGTGATATCCTGGCTCCACGAGCTCTGCTCGGAGTCACCTAGTGCAG” was run?
A: The binding signal was 59000 fluorescence intensity (a.u.).

Q: For “GAAAGTTGCTGCGAACATACGTGATGACGCGACTAAAGCTCGGAGTCACCTAGTGCAG”, which binding signal is on record?
A: Its binding signal is 5210 fluorescence intensity (a.u.).
